PubChem BioAssay AID1159580 (chemical genetic matrix, 2015)
Values joined by “and” are separate entries in the source; they are usually repeats but may differ in a detail not shown here. Identical values can stand only once. Hit rate of the full screen: of about 5,500 compounds, about 2,000 (36%) were called active. About 18% were inconclusive and are not listed. No stated cut-off is given here; in the data, active means normalized growth mostly below about 0.91 (no sharp cut-off); inconclusive means no clear call, values can overlap the other calls; inactive means mostly above about 0.92. Some of the results follow.

Experiment: chemical genetic growth profiling, strain panel (AID 1159580);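 further: tested at 20 µM; growth read once vehicle control cultures reached saturation at 30 °C; 1 = growth at the plate median or of vehicle wells; lower values mean less growth of the strain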
Settings: S. cerevisiae deletion strains, growth OD

Measured: normalized growth

CC(C)(Sc1cc(C(C)(C)C)c(O)c(C(C)(C)C)c1)Sc1cc(C(C)(C)C)c(O)c(C(C)(C)C)c1
inactive: locus YAL013W, strain DEP1, active compounds read low 1.02 | locus YAL021C, strain ccr4, active compounds read low 1.03 | locus YAL026C, strain drs2, active compounds read low 1.01 | locus YAL030W, strain snc1, active compounds read low 1 | locus YBL061C, strain skt5, active compounds read low 0.993 | locus YBR009C, strain hhf1, active compounds read low 1.02 | locus YBR021W, strain FUR4, active compounds read low 1.01 | locus YBR023C, strain chs3, active compounds read low 0.998 | locus YBR171W, strain sec66, active compounds read low 1 | locus YBR229C, strain ROT2, active compounds read low 1.01 | locus YBR231C, strain swc5, active compounds read low 0.998 | locus YBR279W, strain paf1, active compounds read low 0.993 | locus YCL011C, strain gbp2, active compounds read low 1.02 | locus YCL016C, strain dcc1, active compounds read low 1 | locus YCL029C, strain bik1, active compounds read low 1.04 | locus YCL069W, strain vba3, active compounds read low 1.01 | locus YCR088W, strain abp1, active compounds read low 1 | locus YDL005C, strain med2, active compounds read low 1.02 | locus YDL035C, strain GPR1, active compounds read low 1.02 | locus YDL040C, strain nat1, active compounds read low 0.991 | locus YDL074C, strain BRE1, active compounds read low 1.03 | locus YDL101C, strain DUN1, active compounds read low 1.02 | locus YDL134C, strain PPH21, active compounds read low 1 | locus YDL185W, strain tfp1, active compounds read low 1.02 | locus YDL192W, strain arf1, active compounds read low 1.03 | locus YDR001C, strain nth1, active compounds read low 1.02 | locus YDR069C, strain doa4, active compounds read low 0.999 | locus YDR101C, strain arx1, active compounds read low 1.02 | locus YDR137W, strain rgp1, active compounds read low 0.99 | locus YDR150W, strain NUM1, active compounds read low 1.01 | locus YDR159W, strain sac3, active compounds read low 0.989 | locus YDR162C, strain NBP2, active compounds read low 1.01 | locus YDR195W, strain ref2 1.06 | locus YDR297W, strain sur2, active compounds read low 0.99 | locus YDR318W, strain mcm21, active compounds read low 1.04 | locus YDR334W, strain swr1, active compounds read low 1.02 | locus YDR335W, strain msn5, active compounds read low 1.01 | locus YDR388W, active compounds read low 1.02 | locus YDR392W, strain spt3, active compounds read low 1.03 | locus YDR502C, strain sam2, active compounds read low 1.02 | locus YEL003W, strain gim4, active compounds read low 1.02 | locus YEL037C, strain rad23, active compounds read low 1.01 | locus YEL061C, strain CIN8 (second series), active compounds read low 1.01 | locus YEL061C, strain CIN8, active compounds read low 1.01 | locus YER015W, strain faa2, active compounds read low 1.01 | locus YER016W, strain bim1, active compounds read low 1.01 | locus YER110C, active compounds read low 1.02 | locus YER111C, strain swi4, active compounds read low 1.01 | locus YER155C, strain BEM2 (second series), active compounds read low 0.985 | locus YER155C, strain BEM2, active compounds read low 1.01 | locus YER167W, strain BCK2, active compounds read low 1.03 | locus YFR010W, strain ubp6, active compounds read low 1.04 | locus YGL078C, strain dbp3, active compounds read low 1.03 | locus YGL167C, strain pmr1, active compounds read low 0.998 | locus YGL173C, strain kem1, active compounds read low 0.986 | locus YGL227W, strain vid30, active compounds read low 1.02 | locus YGL240W, strain doc1, active compounds read low 0.958 | locus YGL248W, strain PDE1, active compounds read low 1.01 | locus YGL253W, strain hxk2, active compounds read low 1.02 | locus YGR078C, strain PAC10, active compounds read low 1.02 | locus YGR135W, strain pre9, active compounds read low 1.04 | locus YGR229C, strain SMI1, active compounds read low 1.02 | locus YGR252W, strain gcn5, active compounds read low 1.06 | locus YHR013C, strain ard1, active compounds read low 1 | locus YHR027C, strain rpn1, active compounds read low 1 | locus YHR030C, strain SLT2, active compounds read low 1.02 and 0.989 | locus YHR079C, strain IRE1 (second series), active compounds read low 1.02 | locus YHR079C, strain IRE1, active compounds read low 1 | locus YHR094C, strain hxt1, active compounds read low 1.02 | locus YHR129C, strain ARP1, active compounds read low 1.01 | locus YHR142W, strain chs7, active compounds read low 1.04 | locus YHR200W, strain rpn10, active compounds read low 1.01 | locus YIL066C, strain RNR3, active compounds read low 1.01 | locus YIL073C, strain SPO22, active compounds read low 1.05 | locus YIL125W, strain kgd1, active compounds read low 1.02 | locus YIR030C, strain dcg1, active compounds read low 1.02 | locus YJL092W, strain hpr5, active compounds read low 1.01 | locus YJL095W, strain BCK1 (second series), active compounds read low 1 | locus YJL095W, strain BCK1, active compounds read low 1.05 and 0.992 | locus YJL115W, strain asf1, active compounds read low 0.993 | locus YJL129C, strain trk1, active compounds read low 1.02 | locus YJL134W, strain LCB3, active compounds read low 1.01 | locus YJL154C, strain vps35, active compounds read low 1.01 | locus YJL164C, strain tpk1, active compounds read low 1.01 | locus YJL166W, strain qcr8, active compounds read low 1.01 | locus YJL168C, strain set2, active compounds read low 1.02 | locus YJL187C, strain SWE1 (second series), active compounds read low 1.02 | locus YJL187C, strain SWE1, active compounds read low 1 | locus YJR043C, strain POL32, active compounds read low 1.03 | locus YJR066W, strain TOR1, active compounds read low 0.9
active: locus YGL086W, strain mad1, active compounds read low 1.35 [resistant]
